Measurements published in PubChem BioAssay (NCI).
“And” between values parts separate entries of the source, which are not always exact repeats. Equal entries are not always repeated. This is part of a sample that, as a whole, favours compounds with a hit. Of some 83,000 tested, about 20% had one in any assay.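 In brief: 96-well plates, 48 h treatment, single concentration, percent growth endpoint.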 Unmarked numbers belong to inactive results. The source made the active and inactive calls. Rule for the calls: active = growth percent below 10; inactive = the rest.

test system: MDA-MB-468 breast; assay: NCI-60 one-dose screen, 48 h (100 = growth as untreated, 0 = no growth, -100 = all killed); details: 10 µM unless noted

Q: With `CC/C(=C(\c1ccc(O)cc1)c1ccc(OCCN(C)CCN(C)C(=O)CCC(=O)c2c(C)[nH]c(/C=C3\N=C(c4ccc[nH]4)C=C3OC)c2C)cc1)c1ccccc1` as the molecule, how does the growth read?
A: 65.9%

Q: For `Nc1nnc2cc(Cl)ccc2n1`, which growth is on record?
A: 101%

Q: How did the growth turn out when `CCSc1ccc2c(c1)N(CCCN1CCN(C)CC1)c1ccccc1S2` was run?
A: -3.41% (active)

Q: How did the growth turn out when `Cl.Fc1c[c-]c(-c2ccccn2)c(F)c1.[Pt].c1ccc([PH+](C[PH+](c2ccccc2)c2ccccc2)c2ccccc2)cc1` was run?
A: -75.7% (active)

Q: How did the growth turn out when `Cc1cccc(Cl)c1NC(=O)c1cnc(Nc2cc(N3CCOCC3)cc(N3CCOCC3)c2)s1` was run?
A: -8.47% (active)

Q: For `Cc1cc(-c2ccc(Cl)cc2)n(Cc2nnc(SCC(=O)Nc3ccc(S(N)(=O)=O)cc3)n2-c2ccc([N+](=O)[O-])cc2)n1`, which growth is on record?
A: 78.6%

Q: Which growth does the source give for `O=C(c1nc2ccccc2[nH]1)C1C(c2cccc([N+](=O)[O-])c2)C2CC3CCCCC3N2[C@@]12C(=O)Nc1cc(Cl)ccc12` (stereo not given in full) here?
A: 1.53% (active)

Q: How did the growth turn out when `O=c1c2cccc(F)c2sc2c(NCCCNCCO)nc3ccccc3c12` was run?
A: -18.3% (active)

Q: `C/C1=C\CC[C@@]2(C)O[C@H]2[C@H]2OC(=O)C(CN3CCN(CC4C(=O)O[C@H]5[C@H]4CC/C(C)=C/CC[C@@]4(C)O[C@@H]54)CC3)[C@@H]2CC1` (stereo not given in full) was tested. Which growth did it give?
A: 46.1%

Q: How did the growth turn out when `O=C(NC[C@H](O)CO)c1ccncc1Nc1ccc(I)cc1F` was run?
A: 103%

Q: With `CSc1ncc(C)c(Nc2ccc(Cl)cc2)n1` as the molecule, how does the growth read?
A: 129%

Q: For `O=S(=O)(NCCCNc1nccc(-n2ccc3cccnc32)n1)c1cccc(C(F)(F)F)c1`, which growth is on record?
A: 108%

Q: How did the growth turn out when `CCC1=C(c2ccc(OC)cc2)C(C)(C)Oc2c1ccc(O)c2CN1CCCC1` was run?
A: -45.1% (active)

Q: With `O=C(O)c1cccc(Br)c1` as the molecule, how does the growth read?
A: 104% and 101%

Q: With `CCCCCCCCn1ccc2cc(NC(=O)Cn3cc(CN4CCCC4)nn3)ccc21` as the molecule, how does the growth read?
A: 16.1%

Q: Which growth does the source give for `CC#CC#Cc1cccc(=O)o1` here?
A: 29.3%

Q: How did the growth turn out when `C/C(Nc1ccc(Cl)c(Cl)c1)=C1\CCOC1=O` was run?
A: 70.5%

Q: How did the growth turn out when `Cc1ccc(-c2nc(/C=N/Nc3cc(C)nc4ccc(Cl)cc34)c(C)o2)cc1` was run?
A: -76% (active)

Q: With `CO/N=C1\CCc2c(sc(NC(=O)c3cccc(C(F)(F)F)c3)c2C(N)=O)C1` as the molecule, how does the growth read?
A: 29.9%

Q: For `O=C(N/N=C\c1ccc([N+](=O)[O-])cc1)c1ccc2nc(-c3ccc(Br)cc3)[nH]c2c1`, which growth is on record?
A: -33% (active)

Q: With `O=C(Nc1ccc(C23CC4CC(CC(c5ccccc5)(C4)C2)C3)cc1)c1cccs1` as the molecule, how does the growth read?
A: 38.6%

Q: With `CC1c2ccccc2N(S(=O)(=O)c2ccccc2)C1C` (stereo not given) as the molecule, how does the growth read?
A: 37.9%

Q: How did the growth turn out when `O=C(Nc1cccc(-n2cc(-c3ccncc3)c(-c3ccc(Cl)c(O)c3)n2)c1)Nc1ccc(Cl)c(C(F)(F)F)c1` was run?
A: -49.5% (active)

Q: For `COc1cc(/C=C/c2nnc(-c3cc(-c4ccccc4)n[nH]3)o2)cc(OC)c1OC`, which growth is on record?
A: 101%

Q: `COc1cc(C2CC(c3ccc(Nc4nc(NCCO)nc(Nc5ccc(Cl)cc5)n4)cc3)=Nc3c(N)nc(N)nc3N2)cc(OC)c1OC` (stereo not given) was tested. Which growth did it give?
A: 58.6%

Q: Which growth does the source give for `CCCCCCCCCCCCCC[n+]1ccc(C(N)=O)cc1` here?
A: -40.6% (active)

Q: `Brc1ccc2[nH]cc(-c3cncn3CCc3ccccc3)c2c1` was tested. Which growth did it give?
A: 17.2%

Q: `Cc1ccc(-c2nc3nc(-c4ccc(Br)cc4)nc(N4CCCNCC4)c3o2)cc1` was tested. Which growth did it give?
A: -65% (active)

Q: For `c1ccc(-c2nc([P+](c3ccccc3)(c3ccccc3)c3ccccc3)c(N3CCOCC3)o2)cc1`, which growth is on record?
A: -22.5% (active)

Q: With `O=c1cn[nH]c2ccc(Br)cc12` as the molecule, how does the growth read?
A: 109%

Q: For `CC(=O)Nc1ccc(S(N)(=O)=O)cc1`, which growth is on record?
A: 100% and 97.2%

Q: For `C#CCOc1ccc2nc(CCl)c(Cl)c(Nc3cccc(C(F)(F)F)c3)c2c1`, which growth is on record?
A: 10.3%

Q: Which growth does the source give for `COc1cc2ncnc(Nc3ccc(S(=O)(=O)Nc4cc(C)on4)cc3)c2cc1OCCCN1CCN(c2ccc(F)cc2)CC1` here?
A: 103%

Q: `Cn1ncc2c(Nc3ccc(Br)cc3)nc(Nc3ccc(Br)cc3)nc21` was tested. Which growth did it give?
A: 51.4%

Q: How did the growth turn out when `O=c1cc(-c2nccc3c2[nH]c2ccccc23)c2cc(Cl)ccc2o1` was run?
A: 2.37% (active)

Q: With `Cc1c(C(=O)O)c(=O)n(-c2ccccc2)n1C` as the molecule, how does the growth read?
A: 127%

Q: How did the growth turn out when `c1ccc2cc(C[n+]3ccn(Cc4ccc5ccccc5n4)c3)ccc2c1` was run?
A: -26.3% (active) and -3.7% (active)

Q: For `COc1cc(N=Nc2cc(Cc3ccc(N(C)C)cc3)c(N)cc2N(C)C)c2ncccc2c1`, which growth is on record?
A: -54.8% (active)

Q: For `COc1ccc(-c2nc3sccn3c2-c2ccnc(NCCCNS(=O)(=O)c3ccc(F)cc3)n2)cc1`, which growth is on record?
A: 6.78% (active)

Q: Which growth does the source give for `Nc1ncncc1-c1ccc(F)cc1` here?
A: 105%
